High-throughput results: PubChem BioAssay, National Center for Advancing Translational Sciences (NCATS)
The list is not random: actives were taken first. Their share in the collection is about 7.4%.
NPC1 prom act: qHTS Assay for NPC1 Promoter Activators. 320,000 tested, 2.4% active. AID 485313, 2010. Huh7 NPC1 promoter luciferase reporter, 24 h. Potency, µM (highest dose often 9.22 µM), inactives show top-dose activation, usual class: activators; further: % of control where 0% means no effect; nearly all actives have a fitted effect of over 60% in size
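Luminescence from an NPC1 promoter-driven luciferase reporter in stably transfected Huh7 cells was measured after 24 h compound treatment at 37 °C, followed by 10 min ambient incubation with luciferase detection reagent.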
FLuc modulator: qHTS profiling assay for firefly luciferase inhibitor/activator using purifed enzyme and Km concentrations of substrates (counterscreen for miR-21 project); Potency, µM (highest dose often 57.5 µM), without a hit: at the highest dose activity change, negative = inhibition, actives largely listed as inhibitors; 360,000 tested, 6.9% active; purified FLuc, Km substrates, luminescence inhibition; Luciferin 4-monooxygenase (Photinus pyralis), P08659;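 further: plate controls were vehicle for no effect and reference inhibitor for full effect; nearly all actives have a fitted effect of over 55% in size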
Target sequence (P08659 whole entry, looked up): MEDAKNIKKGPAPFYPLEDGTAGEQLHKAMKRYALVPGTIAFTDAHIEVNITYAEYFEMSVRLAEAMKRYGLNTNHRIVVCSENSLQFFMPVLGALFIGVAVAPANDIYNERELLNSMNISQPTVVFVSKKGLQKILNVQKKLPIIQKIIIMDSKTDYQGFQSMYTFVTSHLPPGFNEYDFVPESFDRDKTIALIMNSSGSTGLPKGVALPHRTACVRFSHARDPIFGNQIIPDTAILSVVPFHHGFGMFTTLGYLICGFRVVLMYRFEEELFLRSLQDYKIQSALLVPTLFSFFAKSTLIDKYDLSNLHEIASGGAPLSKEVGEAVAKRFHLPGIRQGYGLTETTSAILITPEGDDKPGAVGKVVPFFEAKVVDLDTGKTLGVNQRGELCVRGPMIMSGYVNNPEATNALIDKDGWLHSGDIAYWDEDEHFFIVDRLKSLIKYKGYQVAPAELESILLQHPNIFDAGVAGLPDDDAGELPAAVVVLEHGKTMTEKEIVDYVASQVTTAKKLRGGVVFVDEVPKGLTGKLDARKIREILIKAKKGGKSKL
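Purified P. pyralis luciferase, 10 nM final, with Km-level 10 uM D-luciferin and 10 uM ATP in 50 mM Tris acetate pH 7.5, 10 mM Mg acetate, 0.01% Tween-20, 0.05% BSA; 6-point qHTS titration about 60 µM downward; luminescence read.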
ELG1 genotox: qHTS screen for small molecules that induce genotoxicity in human embryonic kidney (HEK293T) cells expressing luciferase-tagged ELG1. AID 504466, 2011. 330,000 tested, 1.3% active. HEK293T ELG1-luciferase reporter, luminescence, 16 h. Potency, µM (series often up to 46 µM), inactives show at the highest dose activity change, positive = activation, usual class: activators; further: % of control where 0% means no effect; nearly all actives have a fitted effect of over 60% in size
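Screening used a luciferase reporter fused to human ELG1 in HEK293T cells. Luminescence was read on a CCD plate imager after 16 hr exposure and 30 min ONE-Glo incubation.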
Rab9 promoter act: qHTS Assay for Rab9 Promoter Activators; AID 485297, 2010; 320,000 tested, 2.8% active; Potency, µM (titrated, usually from 9.22 µM), without a hit: at the top dose activation, negative = inhibition, hits mostly activators; Huh7 Rab9 promoter-luciferase reporter, luminescence, 24 h; further: % of control where 0% means no effect; nearly all actives have a fitted effect of over 60% in size
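Luciferase signal after 10 min detection reagent at ambient indicates Rab9 promoter upregulation; stably transfected Huh7 cells were treated 24 h with compound in DMSO at 37 °C, 5% CO2.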
SMN2 splice enh: qHTS Assay for Enhancers of SMN2 Splice Variant Expression; HEK293 SMN2-luciferase splicing reporter, luminescence, 30-36 h; Potency, µM (top dose mostly 46.1 µM), for the others: top-dose activity change, positive = activation, most hits filed as activators; 210,000 tested, 2.8% active; AID 1458, 2008; further: % of control where 0% means no effect; nearly all actives have a fitted effect of over 55% in size
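qHTS luciferase splicing reporter: luminescence rises when SMN2 exon 7 is included in transfected HEK293 cells. Compound exposure lasted 30-36 h at 37C, with 4.5 mM final sodium butyrate as control, followed by a ONE-Glo read.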
Starred values were filed as active, the others as inactive; ? = inconclusive; nt = no result shown; [ ] = remark or other dose. The call rests on the fitted dose curve; in most records, active means well fitted curve in the direction sought with a large enough effect; inconclusive means small, poorly fitted or top-dose-only effect, or another doubt; inactive means no such curve, though single readings can be large; an effect the other way counts as inactive or inconclusive. Potency means the concentration at half of the fitted maximal effect.

SMILES	NPC1 prom act	FLuc modulator	ELG1 genotox	Rab9 promoter act	SMN2 splice enh
Cc1cccc(Cc2c(C)nc3nc(SCC(=O)NCc4ccc(F)cc4)nn3c2C)c1	nt	-9%	nt	nt	-30%
CC(=O)c1sc(NC(=O)c2oc3ccc(F)cc3c2C)nc1C	2.2µM*	1.9µM*	18%	2.8µM*	nt
O=C(COc1ccc(Cl)cc1[N+](=O)[O-])NC1CCCCC1	?	11µM*	?	1.4µM*	11µM*
CC(C)C(=O)OC1=CN(Cc2ccccc2)S(=O)(=O)c2ccccc21	nt	-3%	nt	nt	nt
O=C(NCCS(=O)(=O)NCc1ccc2c(c1)OCO2)c1ccccc1	1%	6%	5%	-1%	nt
Cc1ccc(C(=O)NCC(=O)OCC(=O)c2ccc3c(c2)OCCO3)cc1C	7%	21µM*	12%	8%	-6%
Cc1nn(-c2ccc3ccccc3c2)c(=O)c2ccccc12	2%	12µM*	?	?	nt
O=C1CCC(=O)N1c1cccc(-c2nc3ccccc3o2)c1	4%	?	3%	3%	-1%
O=C1OC(c2ccc(F)cc2)=C/C1=C\c1ccc(O)cc1	8%	11µM*	1%	14%	nt
Cc1ccc(NC(=O)c2cc(-c3cccs3)on2)cc1C	0%	?	?	0%	18%
CCOC(=O)c1cnc2c(-c3ccccc3)cnn2c1C	2.5µM*	1.9µM*	8.2µM*	1.6µM*	11µM*
CC(C)(C)c1ccc(OC(=O)c2ccc3nsnc3c2)cc1	1%	7.6µM*	3%	-7%	-37%
O=C(c1ccncc1)c1ccc(NC(=O)c2cccs2)cc1	7%	?	-5%	18%	-33%
CN(C(=O)c1ccc(=O)n(Cc2ccc(Cl)cc2)c1)c1ccccc1	-3%	3%	-2%	-8%	14%
N#Cc1ccc(NC(=O)Nc2ccc(Cl)cc2)cc1	22%	?	17%	-24%	-23%
Cc1ccc2nc(-c3ccncc3)cc(C(=O)N3CCOCC3)c2c1	-3%	-2%	-3%	-1%	nt
Cc1cccc(NC(=O)CC(C)(C)C)c1	3%	3%	10%	0%	nt
COc1cc(SC)ccc1C(=O)Nc1ccc(Br)cn1	0.32µM*	0.076µM*	?	0.28µM*	nt
COc1cccc(C2=NNC(=NCc3ccccc3)SC2)c1	19%	21µM*	2%	?	?
O=Cc1ccc(N2Cc3ccccc3C2)cc1	-3%	12µM*	?	11%	nt
COc1cccc(/C=N/NC(=O)CCc2ccccc2)c1	1%	11µM*	3%	1%	-4%
Cc1ccc(S(=O)(=O)N[C@@H](C)C(=O)OCC(=O)N2c3ccccc3NC(=O)C2(C)C)cc1	-3%	2%	-4%	1%	nt
CSc1ccccc1OCc1cc(C(=O)NC(C)Cc2cccc(C)n2)no1 (stereo not given)	?	19µM*	-10%	?	nt
Cc1cc(Cl)ccc1OCC(=O)NNC(=O)c1cccnc1	1%	19µM*	-4%	17%	nt
Cc1cc(C)cc(Oc2nc3c(C)cccn3c(=O)c2/C=C(\C#N)c2nc3ccccc3s2)c1	nt	-11%	nt	nt	6%
SMILES	NPC1 prom act	FLuc modulator	ELG1 genotox	Rab9 promoter act	SMN2 splice enh
NC(=O)COC(=O)c1ccc(C(=O)C(=O)c2ccccc2)cc1	0%	-4%	-5%	0%	4%
COc1ccc(CCc2cc(OC)cc(=O)o2)cc1	-2%	-1%	4%	9%	nt
O=C(NCCc1ccccc1)c1ccc(CSc2nc3ccncc3n2Cc2ccccc2F)cc1	nt	-18%	nt	nt	?
COc1ccc(CC2S/C(=N/N=C/c3ccc(O)cc3)NC2=O)cc1 (stereo not given)	28%	0.43µM*	?	?	22%
CCC(Sc1nc2nccnc2c(=O)n1Cc1ccccc1Cl)C(=O)NC1CCCCC1 (stereo not given)	nt	1%	nt	nt	nt
Cc1cc(C)nc(S/C=C/C(=O)c2ccccc2F)n1	-9%	1.5µM*	?	-11%	nt
COc1ccc(CNC(=O)c2ccc3nc(C(C)C)oc3c2)cc1OC	nt	-5%	nt	nt	nt
CC12CCC(C(=O)Nc3ccncc3)(CC1O)C2(C)C (stereo not given)	-5%	2%	1%	4%	nt
COc1cc(-c2nc3ccccn3c2/N=C/c2ccccc2)ccc1O	2%	?	12%	-2%	9%
O=C(N/N=C/c1ccc2c(c1)OCO2)c1ccc(Cl)cc1Cl	2%	?	2%	3%	nt
CCCn1c(=O)c2ccccc2n2c(SCc3nc4ccccc4s3)nnc12	3%	11µM*	?	?	?
Nc1nonc1C(=O)N/N=C/c1ccc(Br)o1	-2%	19µM*	0%	-2%	nt
O=C(NCc1ccco1)c1cc(-c2ccc3c(c2)OCO3)on1	2.5µM*	?	?	4µM*	?
C/C=C(\C)[C@H](O)C[Si](C)(C)c1ccccc1	nt	nt	nt	nt	1%
CCOC(=O)Cn1c(S(=O)(=O)Cc2cccc(F)c2)nc(-c2ccccc2)c1-c1ccccc1	-5%	4%	-8%	0%	46%
O=C(O)/C=C/c1cn(-c2ccccc2)nc1-c1ccccc1	-1%	13µM*	-1%	9%	nt
Cc1cccc(C)c1NC(=O)c1oc2ccc3c(c2c1C)C(=O)CC(C)(C)O3	nt	-13%	nt	nt	nt
C/C(=N\OCC(=O)OCC(=O)NC(=O)c1ccc(OC(F)F)cc1)c1ccc2c(c1)OCO2	-1%	9%	-2%	-5%	nt
O=C(Cc1ccc(Cl)cc1)Nc1ncc([N+](=O)[O-])s1	4%	15µM*	-2%	1.4µM*	-57%
CC(=O)Nc1cccc(/C(C)=N/NC(=O)c2ccc(Cl)cc2Cl)c1	3%	19µM*	-1%	-6%	-26%
CC(=O)Nc1ccc(NC(=O)C(C)Oc2ccccc2C(=O)NCc2ccccc2)cc1 (stereo not given)	0%	5%	1%	-2%	nt
O=C(N/N=C/c1cccc2cccnc12)c1ccccc1O	-1%	7.6µM*	21µM*	-9%	nt
Cc1c(/C=C/C(=O)c2cccs2)cnn1C	?	9.5µM*	21µM*	?	-36%
CC[C@]12c3[nH]c4ccc(OC)cc4c3CCN1C(=O)C(CC(=O)NCc1ccc(OC)c(OC)c1)C[C@@H]2C(=O)N1CCN(C(=O)C2CC2)CC1 (stereo not given in full)	nt	nt	-3%	nt	nt
CN(C)c1ccc(/C=N/NC(=O)CSc2ccccn2)cc1	27%	12µM*	?	?	nt
O=S(=O)(O)c1cc(O)c2c(O)c(N=Nc3cc(Cl)ccc3O)c(S(=O)(=O)O)cc2c1	-7%	21µM*	-4%	-10%	nt
CCn1c(CCCOc2ccc(Cl)cc2Cl)nnc1SCC(=O)Nc1cc(F)ccc1C	-5%	17µM*	-2%	11%	-8%
CCOC(=O)Cc1csc(N)n1	-1%	-1%	1%	10%	-4%
CCc1noc(C)c1C(=O)N1CCN(S(=O)(=O)c2c(C)c(C)cc(C)c2C)CC1	-2%	-2%	-3%	0%	nt
